Structures can show the parent of a compound that is named as a salt. ± gives the standard deviation of the averaged measurements.
system: E. coli TESEC Alr+ wild-type control; experiment: growth (OD600 after 10 h); higher = more growth (less inhibition); conditions: compound 0.1 mM; raw OD600 reference: median of DMSO wells 0.49, cell-free background 0.052
Description: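 TESEC Mtb Alr E. coli (ΔaraC ΔtolC ΔentC Δalr ΔdadX, arabinose-inducible Mtb Alr) or the Alr+ wild-type control strain, grown in defined M9-fructose medium without D-alanine in 96-well plates with Prestwick library compounds at 0.1 mM and 1% DMSO. Low Alr induction is 0.1 µM arabinose and high induction is 10 mM arabinose.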

SMILES | growth
CC(C)(C)NC[C@H](O)c1ccc(O)c(CO)c1 [Levalbuterol hydrochloride] | 0.608 ± 0.014
C[C@H](CCC(=O)O)[C@H]1CC[C@H]2[C@@H]3CC[C@@H]4C[C@H](O)CC[C@]4(C)[C@H]3CC[C@]12C [Lithocholic acid] | 0.386 ± 0.047
O=C(O)c1cccnc1Nc1cccc(C(F)(F)F)c1 [Niflumic acid] | 0.206 ± 0.046
CN(C)c1nc(N(C)C)nc(N(C)C)n1 [Altretamine] | 0.618 ± 0.023
CS(=O)(=O)c1ccc([C@@H](O)[C@@H](CF)NC(=O)C(Cl)Cl)cc1 [Florfenicol] | 0.05113 ± 0.00023
CCC(NC(C)C)C(O)c1ccc(O)c(O)c1 (stereo not given) [Isoetharine mesylate salt] | 0.64 ± 0.039
CC(=O)O[C@H]1C[C@@]2(C)[C@@H](C[C@@H](O)[C@H]3[C@@]4(C)CC[C@@H](O)[C@@H](C)[C@@H]4CC[C@@]32C)/C1=C(\CCC=C(C)C)C(=O)O [Fusidic acid sodium salt] | 0.05317 ± 0.00047
c1ccc([C@H]2CN3CCSC3=N2)cc1 [Levamisole hydrochloride] | 0.511 ± 0.054
Nc1ccc(S(=O)(=O)Nc2ccnn2-c2ccccc2)cc1 [Sulfaphenazole] | 0.484 ± 0.04
CN(C)CCOC(c1ccccc1)c1ccccc1.Cn1c(=O)c2[nH]c(Cl)nc2n(C)c1=O [Dimenhydrinate] | 0.53 ± 0.059
O=C1OC(CN2CCOCC2)CN1/N=C/c1ccc([N+](=O)[O-])o1 (stereo not given) [Furaltadone hydrochloride] | 0.05647 ± 0.00045
C[N+]1(CCCCC[N+]2(C)CCCC2)CCCC1 [Pentolinium bitartrate] | 0.515 ± 0.11
Cn1c([N+](=O)[O-])cnc1COC(N)=O [Ronidazole] | 0.458 ± 0.0079
CNC[C@H](O)[C@@H](O)[C@H](O)[C@H](O)CO [Meglumine] | 0.548 ± 0.015
CCC1(C)CC(=O)NC1=O (stereo not given) [Ethosuximide] | 0.436 ± 0.043
CCN(CC)CCCC(C)Nc1ccnc2cc(Cl)ccc12 (stereo not given) [Chloroquine diphosphate] | 0.549 ± 0.065
O=P(O)(O)C(Cl)(Cl)P(=O)(O)O [Clodronate] | 0.528 ± 0.084
CCS(=O)(=O)CCn1c([N+](=O)[O-])cnc1C [Tinidazole] | 0.521 ± 0.092
O=C(CCCN1CCN(c2ccccn2)CC1)c1ccc(F)cc1 [Azaperone] | 0.395 ± 0.0085
CC(C)(C)c1ccc(C(O)CCCN2CCC(C(O)(c3ccccc3)c3ccccc3)CC2)cc1 (stereo not given) [Terfenadine] | 0.0576 ± 0.0093

SMILES | growth
CN[C@@H]1[C@H](O[C@H]2[C@H](O[C@H]3[C@H](O)[C@@H](O)[C@H](N=C(N)N)[C@@H](O)[C@@H]3N=C(N)N)O[C@@H](C)[C@]2(O)C=O)O[C@@H](CO)[C@H](O)[C@H]1O [Streptomycin sulfate] | 0.0543 ± 0.00036
C#Cc1cccc(Nc2ncnc3cc(OCCOC)c(OCCOC)cc23)c1 [Erlotinib] | 0.436 ± 0.03
Clc1ccc(C(Cn2ccnc2)OCc2c(Cl)cccc2Cl)c(Cl)c1 (stereo not given) [Isoconazole] | 0.0722 ± 0.023
CC1COc2c(N3CCN(C)CC3)c(F)cc3c(=O)c(C(=O)O)cn1c23 (stereo not given) [Ofloxacin] | 0.0509 ± 0.00059
C[C@H](CCC(=O)O)[C@H]1CC[C@H]2[C@@H]3[C@@H](O)C[C@@H]4C[C@H](O)CC[C@]4(C)[C@H]3CC[C@]12C [Urosiol] | 0.406 ± 0.011
C=CC1=C(C(=O)O)N2C(=O)[C@@H](NC(=O)/C(=N\O)c3csc(N)n3)[C@H]2SC1 [Cefdinir] | 0.0483 ± 0.0014
Cc1cc(=O)n(-c2ccccc2)n1C [Antipyrine] | 0.474 ± 0.062
CC[C@H]1OC(=O)[C@H](C)[C@@H](O[C@H]2C[C@@](C)(OC)[C@@H](O)[C@H](C)O2)[C@H](C)[C@@H](O[C@@H]2O[C@H](C)C[C@H](N(C)C)[C@H]2O)[C@](C)(O)C[C@@H](C)[C@@H]2N[C@@H](COCCOC)O[C@H]([C@H]2C)[C@]1(C)O [Dirithromycin] | 0.0524 ± 0.00093
CC(C(=O)O)c1cccc(Oc2ccccc2)c1 (stereo not given) [Fenoprofen calcium salt dihydrate] | 0.489 ± 0.089
C[C@@H](O[C@H]1OCCN(Cc2n[nH]c(=O)[nH]2)[C@H]1c1ccc(F)cc1)c1cc(C(F)(F)F)cc(C(F)(F)F)c1 [Aprepitant] | 0.386 ± 0.22
COc1cc2nc(N3CCN(C(=O)C4COc5ccccc5O4)CC3)nc(N)c2cc1OC (stereo not given) [Doxazosin mesylate] | 0.0495 ± 0.0017
CC(C)(C)NCC(O)c1ccc(O)c(CO)c1 (stereo not given) [Salbutamol] | 0.528 ± 0.092
NS(=O)(=O)c1cc2c(cc1C(F)(F)F)NC(Cc1ccccc1)NS2(=O)=O (stereo not given) [Bendroflumethiazide] | 0.487 ± 0.035
COC(c1ccccc1)(c1ccccc1)[C@H](Oc1nc(C)cc(C)n1)C(=O)O [Ambrisentan] | 0.535 ± 0.022
Cn1cnc([N+](=O)[O-])c1Sc1ncnc2[nH]cnc12 [Azathioprine] | 0.27 ± 0.0092
O=C1OCCN1/N=C/c1ccc([N+](=O)[O-])o1 [Furazolidone] | 0.05247 ± 0.00031
COc1ccccc1Oc1c(NS(=O)(=O)c2ccc(C(C)(C)C)cc2)nc(-c2ncccn2)nc1OCCO [Bosentan] | 0.544 ± 0.091
NC(=O)c1cnccn1 [Pyrazinamide] | 0.538 ± 0.071
CCN(CC)C(=O)/C(C#N)=C/c1cc(O)c(O)c([N+](=O)[O-])c1 [Entacapone] | 0.144 ± 0.02
N[C@@H](Cc1cc(I)c(Oc2ccc(O)c(I)c2)c(I)c1)C(=O)O [Liothyronine] | 0.36 ± 0.023
